IP6K1 inhibitor = IP6K1 kinase inhibition. Q92551. hit rate 0.81% among 140,000. IP6K1 kinase, ADP-Glo luminescence, 2 h; stronger effect = lower value. activity change, % (series mostly up to about 58 µM); in the data active means activity change below about -25%; further: on the % scale 0 is the no-effect control and ±100 the full control effect
Target sequence (Q92551 whole entry, looked up): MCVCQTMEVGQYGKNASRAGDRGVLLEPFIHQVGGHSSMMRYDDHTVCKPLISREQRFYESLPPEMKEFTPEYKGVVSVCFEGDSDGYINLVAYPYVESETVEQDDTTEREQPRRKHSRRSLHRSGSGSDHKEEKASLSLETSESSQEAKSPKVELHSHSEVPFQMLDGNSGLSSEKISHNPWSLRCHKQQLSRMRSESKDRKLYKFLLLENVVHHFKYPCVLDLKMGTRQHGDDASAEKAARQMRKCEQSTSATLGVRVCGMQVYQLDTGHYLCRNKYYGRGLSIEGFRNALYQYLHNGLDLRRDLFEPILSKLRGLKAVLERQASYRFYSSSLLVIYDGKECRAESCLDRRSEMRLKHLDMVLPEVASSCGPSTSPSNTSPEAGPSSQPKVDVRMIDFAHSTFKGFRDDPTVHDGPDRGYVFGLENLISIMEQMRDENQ
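ADP-Glo luminescence measures ADP made by human IP6K1 during a 2 h RT reaction with ATP/IP6 (mix at 1.3 mM/130 uM); top library doses 57.5 and 19.1 uM final.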
KDM5B inhibitor = inhibitors of human KDM5B histone demethylase; hit rate 2.6% among 220,000; Q9UGL1; KDM5B demethylase, FDH-coupled NADH fluorescence (FDH is formaldehyde dehydrogenase); Potency, µM (doses to about 57.7 µM), most hits filed as inhibitors; AID 1347165; further: potency means the concentration at half of the fitted maximal effect; 0% is about no effect; nearly all actives have a fitted effect of over 70% in size
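Measured: NADH fluorescence change, 30 min, RT. System: KDM5BΔAP 200 nM final, H3K4me3 peptide, α-KG, Fe(II), ascorbate, NAD⁺ plus FDH, pH 7.5 HEPES. Compounds: titrated, 10 min pre-incubation with enzyme.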
HEK293 viab = counter-screen for SNCA expression inhibitors: cell viability; Potency, µM (highest dose often 57.1 µM), without a hit: top-dose activity change, negative = cytotoxicity, most hits filed as cytotoxic; AID 1671193; hit rate 0.12% among 150,000; HEK-293-SNCA-luc viability, GF-AFC fluorescence, 24 h;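 further: potency means the concentration at half of the fitted maximal effect; 0% = DMSO-treated cells and -100% = medium-only wells without cells; nearly all actives have a fitted effect of over 30% in size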
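Cytotoxicity counterscreen: after 24 h compound treatment of genome-edited SNCA-luciferase HEK-293 cells, live-cell protease substrate GF-AFC read by fluorescence after 30 min; activity scaled between DMSO (0%) and medium-only (-100%), curves Hill-fitted.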
SNCA expr inh = inhibitors of alpha-synuclein (SNCA) gene expression; hit rate 0.17% among 140,000; HEK-293 SNCA-luciferase knock-in, luminescence, 24 h; Potency, µM (highest dose often 57.2 µM), for the others: top-dose activity change, negative = inhibition, hits mostly inhibitors;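 further: potency means the concentration at half of the fitted maximal effect; plate controls were DMSO cells for no effect and cell-free wells for full effect; nearly all actives have a fitted effect of over 45% in size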
An asterisk follows results filed as active; [ ] = dose if it differs, or a comment. An excerpt weighted towards active compounds, which were near 2.9% of everything screened. Unless noted, the call rests on the fitted dose curve; in most records, active means well fitted curve in the direction sought with a large enough effect; inconclusive means small, poorly fitted or top-dose-only effect, or another doubt; inactive means no such curve, though single readings can be large; an effect the other way counts as inactive or inconclusive.

`O=C1N(Cc2ccccc2F)CCOC12CCN(Cc1ccccc1F)CC2` gave IP6K1 inhibitor -5, KDM5B inhibitor 16µM*, HEK293 viab 3%[87.6 µM] and SNCA expr inh -22%[87.6 µM].
Screening CCc1ccccc1NC(=O)CN1C(=O)NC2(CCOCC2)C1=O returned IP6K1 inhibitor 33, KDM5B inhibitor inactive, HEK293 viab 5% and SNCA expr inh 3%.
For Cc1cc(NC(C)CCc2ccccc2)n2ncnc2n1 (centres undefined) the results were KDM5B inhibitor inactive.
Screening CCCc1noc(-c2cccn3c(CNC(=O)c4ccc(C)cc4)nnc23)n1 returned IP6K1 inhibitor -1, KDM5B inhibitor 25µM*, HEK293 viab -8% and SNCA expr inh inconclusive.
`CNc1ccc(OC2CCN(C(=O)CCc3nc4ccccc4[nH]3)C2)nc1` (centres undefined) gave IP6K1 inhibitor 26, KDM5B inhibitor 28µM*, HEK293 viab 7% and SNCA expr inh -9%.
Screening CN(C)c1nc(-c2ccccc2C(F)(F)F)nc2ccccc12 returned HEK293 viab -16% and SNCA expr inh -6%.
`COCc1nc2nccc(-c3ccc4c(c3)OCCCO4)n2n1` gave IP6K1 inhibitor 6, KDM5B inhibitor 18µM*, HEK293 viab -3% and SNCA expr inh 13%.
Screening Cc1ccc(-c2ccc3nnc(CNC(=O)c4ccccc4C)n3n2)cc1C returned IP6K1 inhibitor -1, KDM5B inhibitor 28µM*, HEK293 viab -13% and SNCA expr inh 4%.
`O=C(NCc1nnc2ccc(-c3ccc(F)cc3)nn12)c1ccoc1` gave IP6K1 inhibitor 16, KDM5B inhibitor inconclusive, HEK293 viab -5% and SNCA expr inh -16%.
For CCCCS(=O)(=O)N1CCCC2(C1)Nc1cccnc1NC2=NCc1ccccc1 (centres undefined) the results were IP6K1 inhibitor 3, KDM5B inhibitor 28µM*, HEK293 viab -9% and SNCA expr inh 30%.
`COc1cccc(-c2cc3c(ccn3Cc3cccnc3)c(C3=CCOCC3)n2)c1OC` gave IP6K1 inhibitor 10, KDM5B inhibitor 28µM*, HEK293 viab -14%[87.6 µM] and SNCA expr inh -12%[87.6 µM].
`Cc1cc(-c2cc3c(cn2)CN(Cc2ccccn2)CCN3)ccn1` gave IP6K1 inhibitor -12, KDM5B inhibitor inconclusive, HEK293 viab 8%[87.6 µM] and SNCA expr inh 22%[87.6 µM].
COCCN1Cc2ccc(NCc3ccccc3)nc2C(C)(C(=O)Nc2ccccc2)C1 (centres undefined) was read as IP6K1 inhibitor 5, KDM5B inhibitor inconclusive, HEK293 viab inconclusive and SNCA expr inh inconclusive.
CN1CCN(c2cc(-c3cncc(N)c3)nc(N)n2)CC1 was read as IP6K1 inhibitor 15, KDM5B inhibitor 20µM*, HEK293 viab 3% and SNCA expr inh 2%.
CCOc1cc(=O)n2c(c1C(=O)NCCCN1CCCc3ccccc31)CCCCC2 was read as IP6K1 inhibitor 0, KDM5B inhibitor 11µM*, HEK293 viab 10% and SNCA expr inh -17%.
For CN1CCN(c2cc(=O)c3ccnc(-c4ccnn4C)c3o2)CC1 the results were IP6K1 inhibitor -14, KDM5B inhibitor 40µM*, HEK293 viab 2%[87.6 µM] and SNCA expr inh inconclusive.
Screening COc1ccccc1NC(=O)c1cc(S(=O)(=O)N2CCN(c3ccccc3Cl)CC2)ccc1F returned IP6K1 inhibitor -11, KDM5B inhibitor inactive, HEK293 viab 6% and SNCA expr inh -2%.
Screening O=C1Nc2ccccc2CN(Cc2ccc(C(F)(F)F)cc2)C12CCNCC2 returned IP6K1 inhibitor -13, KDM5B inhibitor 50µM*, HEK293 viab -30% and SNCA expr inh 1%.
`O=C(Nc1cc(F)c(F)c(F)c1)N1CCC(Oc2ncccc2C(=O)N2CCCCC2)C1` (centres undefined) gave IP6K1 inhibitor 12, KDM5B inhibitor inactive, HEK293 viab -7% and SNCA expr inh 5%.
`Cc1ccc(-c2noc([C@@H]3C[C@@H](O)CN3Cc3ncc[nH]3)n2)cc1F` gave IP6K1 inhibitor 16, KDM5B inhibitor inactive, HEK293 viab -7%[87.6 µM] and SNCA expr inh 200%[87.6 µM].
`CCOC(=O)[C@@H]1CN(C(=O)c2ccc(C(F)(F)F)cc2)[C@H]2c3cccc(F)c3O[C@@H]12` gave IP6K1 inhibitor 1.
For Cc1ccc(S(=O)(=O)N2CCN(C(C(=O)NC3CC3)c3ccccc3)CC2)cc1 (centres undefined) the results were KDM5B inhibitor inactive.
For C=C(C)Cn1c(SCC(=O)N/N=C/c2ccccc2OCC(=O)O)nnc1-c1ccc(Br)cc1 the results were KDM5B inhibitor inactive.
CCSc1nc(NCCN(C)C)c2c3c(sc2n1)COC(C)(CC)C3 (centres undefined) was read as KDM5B inhibitor inactive.
COCCNC(=O)CCn1nc(-c2ccc(C)cc2)c2ccccc2c1=O was read as KDM5B inhibitor inactive.
`O=C(c1cccs1)N(Cc1ccc(F)cc1)C1CCS(=O)(=O)C1` (centres undefined) gave KDM5B inhibitor inactive.
For COc1cccc(-c2nc3cnccn3c2NCCC(=O)Nc2cccc(Cl)c2)c1 the results were IP6K1 inhibitor 2, KDM5B inhibitor 28µM*, HEK293 viab inconclusive and SNCA expr inh -1%.
`COc1ccccc1C(=O)N1CCn2c(nnc2-c2ccncc2)C1` gave IP6K1 inhibitor 1, KDM5B inhibitor inactive, HEK293 viab 5% and SNCA expr inh -19%.
For O=C(NCc1cccnc1)c1nc(-c2cccc(C(F)(F)F)c2)c2cnccn12 the results were IP6K1 inhibitor 12, KDM5B inhibitor 28µM*, HEK293 viab 5% and SNCA expr inh 14%.
`CC(=O)N(Cc1cccnc1)c1nc2ccc(F)cc2s1` gave IP6K1 inhibitor -2, KDM5B inhibitor inactive, HEK293 viab -7% and SNCA expr inh 51%.
For CC(C)c1noc(-c2cccn3c(CNC(=O)CCc4ccccc4)nnc23)n1 the results were IP6K1 inhibitor 1, KDM5B inhibitor 14µM*, HEK293 viab -8% and SNCA expr inh 1%.
For CCCS(=O)(=O)N1CCC(N2CC(OC)C23CCOCC3)CC1 (centres undefined) the results were IP6K1 inhibitor 33, KDM5B inhibitor inactive, HEK293 viab 2% and SNCA expr inh 4%.
For CC(=O)c1c(C)nn(C(C)CC(=O)N2CCc3c(nc(N)[nH]c3=O)C2)c1C (centres undefined) the results were IP6K1 inhibitor 2, KDM5B inhibitor inactive, HEK293 viab 3% and SNCA expr inh -4%.
For O=C(Cc1c[nH]c2ccccc12)N1CCCC2(C1)Nc1cccnc1NC2=NC1CCCC1 (centres undefined) the results were IP6K1 inhibitor 1, KDM5B inhibitor inconclusive, HEK293 viab -13% and SNCA expr inh 33%.
For Cc1cccc(CN2CCN(C(=O)c3cnc4ccccn4c3=O)CC2=O)c1 the results were IP6K1 inhibitor -4, KDM5B inhibitor 32µM*, HEK293 viab -1% and SNCA expr inh inconclusive.

Screening results deposited in PubChem BioAssay by National Center for Advancing Translational Sciences (NCATS).
